Nrf2 activator – qHTS of Nrf2 Activators; AREc32 ARE-luciferase reporter (MCF7-derived line), luminescence, 24 h; Potency, µM (top dose mostly 46.1 µM), inactives show at the highest dose activation, hits mostly activators; actives 0.31% (n = 410,000); AID 624171, 2012; also: potency is read from the fitted curve at half-maximal effect; % of control where 0% means no effect; nearly all actives have a fitted effect of over 65% in size
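AREc32_Fluc, 1000 cells/well, OPTI-MEM + 5% FBS, o/n 37 deg C 5% CO2; 23 nL cpd by pin tool, 24 hr; Steady-Glo 30 min RT, luminescence.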
12-LOX inh – Primary qHTS assay for inhibitors of human arachidonate 12S-lipoxygenase (ALOX12): Round 2 | Polyunsaturated fatty acid lipoxygenase ALOX12 (Homo sapiens), P18054 | purified 12hLO, xylenol orange hydroperoxide absorbance | Potency, µM (doses to about 108 µM), inactives show top-dose activity change, negative = inhibition, actives largely listed as inhibitors | actives 1.1% (n = 580,000) | AID 1671190, 2021; also: potency is read from the fitted curve at half-maximal effect; % is scaled to controls: 0 for no effect and ±100 for the full control effect
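Hydroperoxide product was detected by ferrous iron/xylenol orange as the 573 to 405 nm absorbance ratio. Arachidonic acid at 40 uM (final) was turned over for 30 min at room temperature by 150 nM human 12hLO, pH 7.0 Hepes buffer, after 15 min compound preincubation.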
A549 tox – Nrf2 qHTS screen for inhibitors: counterscreen for cytotoxicity; A549 ARE-Fluc cells, CellTiter-Fluor viability, 18-24 h; Potency, µM (doses to about 46 µM), for the others: at the highest dose activity change, negative = cytotoxicity, hits mostly inhibitors; actives 0.16% (n = 390,000); also: potency is read from the fitted curve at half-maximal effect; % is scaled to controls: 0 for no effect and ±100 for the full control effect
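A549 ARE_Fluc cells in 5% FBS OPTI-MEM were exposed to compounds in concentration-response for 18-24 h at 37 deg C. Viability was read by CellTiter-Fluor fluorescence (Ex 405/Em 525) after 30 min, before the luciferase read.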
IDH1 R132H inh – qHTS for Inhibitors of mutant isocitrate dehydrogenase 1 (IDH1): qHTS; actives 0.093% (n = 390,000); Isocitrate dehydrogenase [NADP] cytoplasmic (Homo sapiens), O75874; IDH1-R132H enzyme, NADPH consumption, diaphorase/resazurin fluorescence; Potency, µM (highest dose often 76.6 µM), for inactives: top-dose activity change, negative = inhibition, hits mostly inhibitors; also: potency is read from the fitted curve at half-maximal effect; % is scaled to controls: 0 for no effect and ±100 for the full control effect; nearly all actives have a fitted effect of over 65% in size
Target sequence (O75874 whole entry R132H, stated change not applied): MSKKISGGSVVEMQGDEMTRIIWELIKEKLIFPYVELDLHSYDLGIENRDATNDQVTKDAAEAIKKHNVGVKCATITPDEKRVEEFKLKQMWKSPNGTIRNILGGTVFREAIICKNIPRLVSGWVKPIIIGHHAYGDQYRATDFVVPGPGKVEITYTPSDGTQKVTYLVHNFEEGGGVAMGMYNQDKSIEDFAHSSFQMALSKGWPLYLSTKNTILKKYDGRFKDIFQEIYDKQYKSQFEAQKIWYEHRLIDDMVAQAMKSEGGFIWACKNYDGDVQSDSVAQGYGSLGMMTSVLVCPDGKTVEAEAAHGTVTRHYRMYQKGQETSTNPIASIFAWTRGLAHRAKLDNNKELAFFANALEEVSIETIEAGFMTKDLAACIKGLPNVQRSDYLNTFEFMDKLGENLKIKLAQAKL
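IDH1-R132H (0.5 ug/mL dispensed) in pH 7.5 Tris buffer was preincubated 30 min with compound, then given a substrate mix of 0.016 mM NADPH and 2 mM alpha-KG for 80 min at room temperature; remaining NADPH was read by diaphorase/resazurin fluorescence.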
LDHA inh – qHTS assay for inhibitors of human lactate dehydrogenase | L-lactate dehydrogenase A chain (Homo sapiens), P00338 | purified LDHA, NADH/diaphorase-resazurin fluorescence; hits give low values | activity change, % (values are at about 110 or 230 µM) | actives 0.15% (n = 480,000) | AID 1347041, 2019; in the data active = activity change below about -30%; inconclusive = mostly about -25% to -30%;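 also: plate controls were DMSO wells for no effect and wells without enzyme for full effect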
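Human LDH5 at 2 nM final in Tris HCl pH 7.4 with 0.06 mM NADH and 0.2 mM pyruvate, reacted 5 minutes at room temperature. Remaining NADH coupled via diaphorase/resazurin; resorufin fluorescence read at 0 and 20 minutes, normalized to enzyme-free and DMSO wells.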
Nrf2 block – Nrf2 qHTS screen for inhibitors | A549 ARE-Fluc reporter, luciferase luminescence, 18-24 h | Potency, µM (titrated, usually from 46 µM), inactives show at the highest dose activity change, negative = inhibition, hits mostly inhibitors | AID 504444, 2011 | actives 2.1% (n = 360,000); also: potency is read from the fitted curve at half-maximal effect; % is scaled to controls: 0 for no effect and ±100 for the full control effect; nearly all actives have a fitted effect of over 60% in size
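Quantitative HTS in A549 cells stably bearing an antioxidant response element-firefly luciferase construct. Inhibition of Nrf2-driven transcription was scored by luminescence after 18-24 h of compound exposure at 37 °C.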
* = called active by the depositor; ? = inconclusive; · = not tested or not shown; [ ] = remark or other dose. The list is not random: actives were taken first. Their share in the collection is about 2.7%. Unless noted, calls follow the shape of the dose curve; as a rule, active = well fitted curve in the direction sought with a large enough effect; inconclusive = small, poorly fitted or top-dose-only effect, or another doubt; inactive = no such curve, though single readings can be large; an effect the other way counts as inactive or inconclusive.

SMILES	Nrf2 activator	12-LOX inh	A549 tox	IDH1 R132H inh	LDHA inh	Nrf2 block
COc1ccc2oc3c(ccc[n+]3C)c(=O)c2c1	-0.1%	12.6µM*	·	·	-19.3	·
O=C(CSc1ccc2c(c1)OCCO2)NC1c2ccccc2-c2ccccc21	·	?	·	·	13.5	·
O=C(NNC(=S)NC1CCCCC1)c1sc2ccccc2c1Cl	0.3%[9.22 µM]	-29.6%	-0.3%	-2.1%	-6.5	?
CCC(=O)N1CCN(c2nc3c(s2)CC(C(=O)NCc2ccccc2)CC3)CC1 (stereo not drawn)	·	32.7%	·	·	·	·
O=[N+]([O-])c1ccc(Sc2ncccn2)c([N+](=O)[O-])c1	?	99.5%	?	7.4%	-0.5	23.1µM*
CCOC(=O)C1CCCN(Cc2nc(N)nc(Nc3ccc(Cl)cc3)n2)C1 (stereo not drawn)	0.2%	99.3%	-18.2%	-4.1%	5.2	25.9µM*
COC(=O)c1c(NC(=O)c2ccccc2Cl)sc2c1CCC(C)C2 (stereo not drawn)	·	?	·	·	2.3	·
COc1cccc(-c2ccnc3c2c(=O)[nH]c(=O)n3Cc2ccco2)c1	·	?	·	·	2.4	·
O=C(O)c1cc2c(s1)-c1ccccc1CC2	3.7%	-2.5%	1.5%	4.1%	-6.3	-5.5%
Cc1ccc(NC(=O)CCOc2cc(C)ccc2C)c(Br)c1	·	8.9%	·	·	0.8	·
Cc1ccc(OCCOCCN2CCN(C)CC2)c([N+](=O)[O-])c1	-0.5%	?	-17.2%	3.3%	-46.3*	-34.8%
Cc1ccc(-c2n[nH]c(=S)n2C)cc1	-0.1%	?	6.1%	6.8%	1.7	12.4%
O=C(NC1CCCC1)c1cc2c(F)cccc2s1	·	-9.5%	·	·	-30.3*	·
O=C1/C(=C/c2ccco2)SC(=S)N1CCC(=O)N1CCCCC1CCO (stereo not drawn)	?	44.7µM*	3.1%	3.2%	8.4	-7.4%
Cc1nc(-c2ccc(C)c(S(=O)(=O)N3CCCC(C(=O)NCc4ccc5c(c4)OCO5)C3)c2)no1 (stereo not drawn)	·	-5.3%	·	·	6.3	·
Cc1cc(C)c(C)c(SCC(=O)Nc2oc(C)c3c(C)n[nH]c(=O)c23)c1C	0.3%	25.1µM*	-4.6%	-1.8%	5.8	?
O=C(O)c1ccccc1Br	·	?	·	·	-1.9	·
O=[N+]([O-])c1ccc(O)c(-c2cc(C(F)(F)F)nc(-c3ccccc3)n2)c1	-1.2%	5.3%	8.2µM*	-4.1%	-0.5	?
O=C(Nc1cccc([N+](=O)[O-])c1)c1ccncc1	11.2µM*	9.7%	7.1%	5.2%	-3.9	6.4%
O=C(CSc1ccc(N2CCC(C(=O)N3CCCCC3)CC2)nn1)Nc1ccc2c(c1)CCC2	·	-15.3%	·	·	-1.8	·
CC(O)c1ccc(-c2ccc(CNc3nnnn3C)o2)cc1 (stereo not drawn)	·	?	·	·	-8.5	·
CCOc1ccc(CCN2C(=S)N([C@@H](Cc3ccc(O)cc3)CN3CCCC3CN3C(=S)NC[C@@H]3Cc3ccc(O)cc3)C[C@@H]2CC(C)C)cc1 (stereo partly drawn)	-0.9%	?	-11.4%	4.4%	-3.0	16.4µM*
CC(Sc1ncccn1)C(=O)NC(c1ccccc1)c1ccccc1 (stereo not drawn)	·	64.2%	·	·	7.3	·
CN(C)c1ccc(/C=C/c2ccc3ccccc3[n+]2C)cc1	-1.7%	-24.7%	23.1µM*	9.0%	8.1	14.6µM*
Cc1c(C(=O)N(Cc2nc3ccccc3c(=O)[nH]2)C(C)C)oc2ccc(Br)cc12	·	44.7µM*	·	·	11.0	·
SMILES	Nrf2 activator	12-LOX inh	A549 tox	IDH1 R132H inh	LDHA inh	Nrf2 block
O=C(Nc1ccccc1C(=O)Nc1nnc(C(F)(F)F)s1)c1ccccc1Cl	2.1%	?	16.4µM*	17.7%	-11.6	6.51µM*
COC(=O)[C@@]12OC[C@]34[C@H]([C@@H](O)[C@@H]1O)[C@@]1(C)C(=O)C(O[C@@H]5OC(CO)[C@@H](O)[C@@H](O)[C@@H]5O)=C[C@@H](C)[C@@H]1C[C@H]3OC(=O)[C@H](OC(=O)/C=C(\C)C(C)(C)OC(C)=O)[C@@H]24 (stereo partly drawn)	-3.5%	·	?	4.0%	6.9	2.91µM*
O=C(CN1C(=O)NC(c2ccc(Cl)cc2)C2=C1COC2=O)Nc1cccc(Br)c1 (stereo not drawn)	·	10µM*	·	·	·	·
CC(C)=CC1C=C(C)C(C)C(C)C1/C=N/NC(=O)c1ccccc1 (stereo not drawn)	·	13.9%	·	·	-8.0	·
CC(=O)Oc1ccccc1/C=C/c1ccc2ccccc2[n+]1C	11.2µM*	?	?	-5.4%	-5.6	?
O=C(CC1(O)C(=O)Nc2ccccc21)c1ccccc1O (stereo not drawn)	3.4%	1.8%	-8.7%	4.7%	-0.2	-10.0%
Cc1[nH]nc2nc(SCC(=O)NC3CCCCC3)n(-c3ccc(Br)cc3)c(=N)c12	0.3%	-12.4%	?	-12.1%	-12.8	18.4µM*
CC(=O)c1c(C)[nH]c(C(=O)OCC(=O)Nc2cc(S(=O)(=O)N3CCCC3)ccc2Cl)c1C	4.5%	-10.5%	-11.8%	5.2%	-5.8	20.6µM*
O=[N+]([O-])c1ccccc1-c1ccc(C(=S)N2CCCC2)o1	13.6%	39.8µM*	1.0%	15.6%	41.2	?
N#Cc1ccc(-c2ccco2)nc1SCc1ccccc1	?	3.2%	-9.0%	5.1%	-4.1	8.3%
Cc1ccc(-c2cc(C(=O)N(Cc3ccc(F)cc3)Cc3ccco3)no2)cc1	·	-29.2%	·	·	-0.2	·
CCCO	·	-11.6%[176 µM]	·	·	·	·
c1ccc(-c2ccc(-c3ccn[nH]3)cc2)cc1	·	?	·	·	-17.2	·
COc1ccccc1CNc1nc(-c2ccccc2)cs1	·	14.1µM*	·	·	1.2	·
C[n+]1c(-c2ccccc2)cc2c(=Cc3ccccc3)c3ccccc3n21	7.0%	?	?	-6.2%	33.3	20.6µM*
O=C(Nc1ccc(S(=O)(=O)N2CCCC2)cc1)c1cnccn1	0.4%	-8.3%	-19.6%	-2.7%	-4.2	-14.9%
Cc1cccc(OCCCC(=O)Nc2ccc(Cl)c(S(=O)(=O)N3CCOCC3)c2)c1	-0.3%	?	-10.3%	3.0%	0.0	?
Cc1ccc(-n2cnc3c(sc4nc(N5CCOCC5)c5c(c43)CCCC5)c2=O)cc1	0.2%	111.7%	-0.6%	4.2%	0.9	9.9%
COC(=O)c1ccc(NC(=O)c2cnccn2)cc1	·	3.7%	·	·	-13.8	·

Compound activity as filed in PubChem.
